Where “and” joins values, the source holds several entries; their conditions need not be identical. Identical values can stand only once. The whole screen tested about 310,000 compounds, of which about 11,000 (3.5%) were called active. Roughly 4% stayed inconclusive and do not appear here. The call rests on the fitted dose curve; in most records, active means well fitted inhibition curve with a large enough effect; inconclusive means small, poorly fitted or top-dose-only effect, or another doubt; inactive means no such curve, though single readings can be large or run the other way. For the sample, actives were picked, then their nearest neighbours and some compounds at random.

The results in this text go back to PubChem BioAssay AID1490 (National Center for Advancing Translational Sciences (NCATS), 2009).
Potency means the concentration at half of the fitted maximal effect.

The assay deals with 4'-phosphopantetheinyl transferase ffp (Bacillus subtilis) (UniProt Q9F4F7). The assay can be described thus: qHTS Assay for Inhibitors of Bacillus subtilis Sfp phosphopantetheinyl transferase (PPTase).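 Further: the enzyme is Sfp with the accession as filed and its product quenches rhodamine fluorescence.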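 On largest response in the series, negative = inhibition: 0% = enzyme reaction without inhibitor and -100% = no enzyme wells.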 The settings on record: Biochemical Sfp PPTase activity. The method, boiled down: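 After 15 min at room temperature with compound, 15 nM Sfp received 5 uM rhodamine-CoA plus 12.5 uM BHQ-2-ybbR (50 mM Hepes pH 7.6, 10 mM MgCl2). Rate came from the fluorescence difference over 30 min, ex 525/em 598 nm.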
Background: qHTS replaces the single test concentration by a dilution series.
`CC(=O)Nc1c2c(nn1-c1cccc(C)c1)CSC2`: the largest response in the series, negative = inhibition is 15.2% (inactive).

With `c1ccc(CSc2nnc(-c3ccco3)c(-c3ccco3)n2)cc1`, the Potency was 35.5 µM (active). As for `O=c1cc(-c2ccc(O)cc2)oc2c(-c3cc(-c4cc(=O)c5c(O)cc(O)cc5o4)ccc3O)c(O)ccc12`, the largest response in the series, negative = inhibition is -11.5% (inactive). Regarding `Cc1ccc(S(=O)(=O)NCc2ccc(C(=O)NC3CCC(C)CC3)cc2)cc1` (stereo not drawn), the largest response in the series, negative = inhibition was 17% (inactive).

Consider `OC(CNC1CCCC1)COc1ccc(F)cc1` (stereo not drawn), for which the largest response in the series, negative = inhibition is 1.37% (inactive). Turning to `COc1ccc(CCn2c(=N)c(C(=O)NCc3ccco3)cc3c(=O)n4cccc(C)c4nc32)cc1`, the largest response in the series, negative = inhibition was -13.5% (inactive). For `Cc1ccc(S(=O)(=O)NCC(=O)N2CCOCCOCCOCCOCC2)cc1`, the largest response in the series, negative = inhibition was 7.3% (inactive). `O=C(CSc1ccc(-c2ccco2)nn1)Nc1cccc(F)c1`: the Potency was 15.8 µM (active). Consider `Cc1ccccc1NC(=O)c1cc(S(=O)(=O)Nc2cccc(C(=O)O)c2)ccc1Cl`, for which the largest response in the series, negative = inhibition is 17.9% (inactive).

With `CC(C)OC(=O)c1cc(NC(=O)C2C3CCC(O3)C2C(=O)O)cc(C(=O)OC(C)C)c1` (stereo not drawn), the largest response in the series, negative = inhibition is 12.5% (inactive). Same read-out and setting: under `CCCOC1CCCN(C(=O)c2cc(COc3cncc(Cl)c3)on2)C1` (stereo not drawn) stands -1.29% (inactive).

For `CCOc1ccc2[nH]c(=O)c(CN(CCCO)S(=O)(=O)c3ccc(F)cc3)cc2c1`, the largest response in the series, negative = inhibition was 2.06% (inactive). In the case of `C(=N\Nc1ccc2ccccc2n1)/c1ccc2c(c1)OCO2`, the Potency was 50.1 µM (active). For `O=C(Cc1c(Cl)cccc1Cl)NC1CC1`, the largest response in the series, negative = inhibition is 11.4% (inactive).

For the compound `COc1cc(OC)cc(C(=O)NCCCn2ccnc2)c1`, the largest response in the series, negative = inhibition is 5.91% (inactive). In the case of `COC(=O)CN1C(=O)[C@H]2[C@@H](C3CC3)N3C(=O)CN(Cc4ccc(-c5ccccc5)cc4)C(=O)[C@@]3(Cc3ccccc3)[C@H]2C1=O`, the largest response in the series, negative = inhibition is 13% (inactive). For `CCCc1cc(C(=O)Nc2ccc(Cl)cn2)cs1`, the largest response in the series, negative = inhibition was 2.86% (inactive).

Take `CCc1c(C)sc(NC(=O)c2ccc(Br)o2)c1C(=O)OC`: the largest response in the series, negative = inhibition was -4.91% (inactive). For the compound `Cc1nc2sc(C(c3ccco3)N3CCOCC3)c(O)n2n1` (stereo not drawn), the largest response in the series, negative = inhibition is -2.77% (inactive).

On to `COc1cc(/C=C/C(=O)O)cc(S(=O)(=O)Nc2ccccc2C(=O)NCCc2ccccc2)c1OC`, for which the largest response in the series, negative = inhibition was 13.6% (inactive).

As to `CC1(C)C(C=C(Cl)Cl)C1C(=O)NC(O)C(=O)c1ccccc1` (stereo not drawn), the largest response in the series, negative = inhibition is 3.88% (inactive). Consider `O=C(NN1C(=O)C2C(C1=O)C1C=CC2C12CC2)c1ccccc1Cl` (stereo not drawn), for which the largest response in the series, negative = inhibition was 12.4% (inactive). Same read-out and setting: for `Cc1ccc(-n2c(SCC(=O)NCCC3=CCCCC3)nc3n[nH]c(C)c3c2=N)cc1Cl` the value was 14.5% (inactive); for `C[C@H]1Cc2c(COc3ccccc3)nc3c(c2CO1)CN(C(=O)Nc1cccc(C#N)c1)CC3`, 13.6% (inactive). As for `COc1ccc2nc(SCc3ccccc3)nc(C)c2c1`, the largest response in the series, negative = inhibition was -4.22% (inactive). Consider `Cc1sc2ncn(CC(=O)NCCN(C)C)c(=O)c2c1S(=O)(=O)N1CCC(C)CC1`, for which the largest response in the series, negative = inhibition is 16.8% (inactive). For `COc1ccc(N2CCN(C(=O)c3cn(C)c4ccc(S(=O)(=O)N5CCOCC5)cc4c3=O)CC2)cc1`, the largest response in the series, negative = inhibition is 1.25% (inactive). For the compound `CCC(C)NC(=O)C1c2ccccc2Oc2ccccc21` (stereo not drawn), the largest response in the series, negative = inhibition is 5.93% (inactive).

For the compound `O=C(CN(C(=O)c1csnn1)c1cccc(Cl)c1)NC1CCCC1`, the largest response in the series, negative = inhibition is 5.89% (inactive). As for `CN(C)/C=C1\C=C(c2ccccc2)OC1=O`, the Potency was 20 µM (active). Still for that read-out and setting: for `Cc1ccc(-c2nn(-c3ccccc3)cc2/C=C2\SC(=S)N(CCCCCC(=O)O)C2=O)o1` the value was 39.8 µM (active). As to `Oc1c(C(c2cccs2)N2CCN(c3ccc(F)cc3)CC2)sc2ncnn12` (stereo not drawn), the largest response in the series, negative = inhibition was 13.9% (inactive). With `O=C(COc1ccc(Cl)cc1)NCCS(=O)(=O)N1CCN(c2ccc(F)cc2)CC1`, the largest response in the series, negative = inhibition is -3.01% (inactive).

As to `COc1ccccc1CN1CCN(Cc2cc(OC)c(OC)cc2OC)CC1`, the Potency is 79.4 µM (active). For the compound `Cc1cccc(NC(=S)NC(=O)c2ccc(Br)o2)c1`, the largest response in the series, negative = inhibition was -10.9% (inactive). In the case of `C=CCn1c(SCc2c(C)noc2C)nc2sc3c(c2c1=O)CCC(C)C3` (stereo not drawn), the largest response in the series, negative = inhibition is -23.8% (inactive). Take `CN(CC(=O)NCc1ccncc1)S(=O)(=O)c1ccc(Br)cc1`: the largest response in the series, negative = inhibition is 13.4% (inactive). In the case of `Cc1ccccc1N1CC(C(=O)Nc2nnc(SCCC3OCCO3)s2)CC1=O` (stereo not drawn), the largest response in the series, negative = inhibition is -15.5% (inactive).

For the compound `O=C1CCN(Cc2ccccc2)CCN1[C@H](CSc1ccccc1)c1ccccc1`, the largest response in the series, negative = inhibition is 2.51% (inactive). `O=C1Nc2cc(C(=O)N3CCC(N4CCCCC4)CC3)ccc2S/C1=C\c1ccccc1`: the largest response in the series, negative = inhibition is -28.2% (inactive).

In the case of `Fc1ccc(OCc2nn3c(Cn4nnc5ccccc54)nnc3s2)cc1`, the Potency is 15.8 µM (active). For the compound `COC(=O)C(CC(C)C)NS(=O)(=O)c1cc(Br)ccc1Br` (stereo not drawn), the largest response in the series, negative = inhibition is 6.49% (inactive). Same read-out and setting: under `C=CCOC(=O)NC(c1ccc(F)c(F)c1)C(C(=O)COC)C(=O)OC` (stereo not drawn) stands -7.09% (inactive) and 12.8% (inactive).

With `O=C(Nc1cc2ccccc2oc1=O)C1CCCCC1`, the largest response in the series, negative = inhibition was 26.6% (inactive). For `CC(C)Sc1ncnc2c1cnn2-c1ccccc1`, the largest response in the series, negative = inhibition was -5.09% (inactive).

`O=C(O)c1ccc2c(c1)C(=O)N(NC(=O)c1ccc(O)cc1)C2=O`: the largest response in the series, negative = inhibition is 1.07% (inactive). As for `O=S(=O)(NC1CC2CCC1C2)c1ccc(Cl)cc1` (stereo not drawn), the largest response in the series, negative = inhibition is 6.14% (inactive).

`Cc1ccc(-c2nn(-c3ccccc3)cc2CN(Cc2ccccc2)C(=O)CCC(=O)O)o1`: the Potency was 8.91 µM (active).

In the case of `CCC1S/C(=N/N=C/c2ccco2)NC1=O` (stereo not drawn), the largest response in the series, negative = inhibition was 3.46% (inactive). For the compound `S=c1nccc(-c2cc(Cl)sc2Cl)[nH]1`, the Potency is 79.4 µM (active).

Consider `COc1ccccc1NC(=O)CCC(=O)N1CC(C)Oc2ccc(C)cc21` (stereo not drawn), for which the largest response in the series, negative = inhibition is 6.52% (inactive).

Turning to `COc1cc(NC(=O)CN2C(=O)NC(C)(c3ccc(OC(F)F)cc3)C2=O)cc(OC)c1OC` (stereo not drawn), the largest response in the series, negative = inhibition was 17.8% (inactive). With `CCOc1ccc(S(=O)(=O)N2CCC(c3ccccc3)CC2)cc1C(=O)O`, the largest response in the series, negative = inhibition was 13.6% (inactive). Turning to `CCc1[nH]nc(C(=O)N2CCCC(CO)(Cc3ccc(F)cc3F)C2)c1C` (stereo not drawn), the largest response in the series, negative = inhibition was 4.7% (inactive). As for `CCOC(=O)c1c(C)[nH]c(=S)c(C#N)c1-c1ccccc1`, the Potency was 79.4 µM (active). `COc1ccc(Cl)cc1-n1c(=S)sc2c(=O)n(-c3ccc(F)cc3)c(SCC(=O)O)nc21`: the Potency was 14.1 µM (active). Consider `CCCOc1ccc(/C(O)=C2/C(=O)C(=O)N(CCN(C)C)C2c2ccc(OC)c(OC)c2)cc1` (stereo not drawn), for which the Potency was 79.4 µM (active). `O=C(NCCc1ccccc1)c1ccc2c(c1)N(Cc1ccccc1)CCS2`: the largest response in the series, negative = inhibition is 5.03% (inactive).
